The results in this text go back to PubChem BioAssay (NCI).

Several values for one entry are separate records, joined by “and”; a condition that tells them apart may be missing. Equal entries are not always repeated. Compounds without any hit were thinned out: in the full panel of roughly 83,000, 20% have a hit.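 Negative percent growth values reflect cell death: -40 means 40% of the cells present at the start died, and -100 means all died.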 A number with no mark means an inactive call. Activity calls are given as the source filed them. How the source made its calls: active means growth percent below 10; inactive means the rest.

For the assay, the system named is MDA-MB-468 breast. Nature of the assay: NCI-60 one-dose screen, 48 h (100 = growth as untreated, 0 = no growth, -100 = all killed). Conditions: 10 µM unless noted.
As for `O=S1(=O)NCCN1CCNc1nccc(-c2c(-c3cccc(O)c3)nc3sccn23)n1`, the growth was 96.8%. Take `CC(=O)OCc1cc(-c2nc3ccccc3[nH]c2=O)nn1-c1ccc(Cl)cc1`: the growth is 89.3%. The value for `COc1cccc(NC(=O)c2cccc(C3CCc4c(cc(OC)c(OC)c4OC)O3)c2)c1` (stereo not given) was 71.5%; that for `N#Cc1nc(-c2ccc(F)cc2)oc1S(=O)(=O)N1CCCCC1` was 52.7%. `C=C1CC[C@@H]2[C@@](C)(CCC[C@]2(C)C(=O)O)[C@@H]1CC[C@H](CO)CCO`: the growth was 108%. As for `O=C1c2c[n+](Cc3ccccc3)ccc2-c2nc3ccccc3c3ccnc1c23`, the growth is -59.2% (active). For `c1cc(CNC23CC4CC(CC(C4)C2)C3)cc(C[N+](Cc2cccc(CNC34CC5CC(CC(C5)C3)C4)c2)(Cc2cccc(CNC34CC5CC(CC(C5)C3)C4)c2)Cc2cccc(CNC34CC5CC(CC(C5)C3)C4)c2)c1` (stereo not given), the growth is -47.1% [42 µM] (active). On to `CCCCOC(=O)c1cc(O)c(O)c(O)c1`, for which the growth was 96.5%.

On to `O=C(CN(C1CCCCC1)C1CCCCC1)Nc1ccc(S(=O)(=O)c2ccc(NC(=O)CN(C3CCCCC3)C3CCCCC3)cc2)cc1`, for which the growth was -55.1% (active).

In the case of `COC(=O)N/N=C/c1c[n+]([O-])c2ccccc2[n+]1[O-]`, the growth is 110%. For `COc1cc(NCCCCCNC(C)C)c2ncccc2c1`, the growth was 87.6% and 39.1%. For `COc1cc(Cn2ncc3ccc(NC(=O)c4cc5ccccc5oc4=N)cc32)cc(OC)c1OC` the value was 36.8%. For `O=C(Nc1ccc(F)c(Cl)c1)Nc1ccc(Cl)c(Cl)c1` the value was 9.54% (active). In the case of `Cc1ccc(-n2cc(/C=C/C(=O)c3ccc(S(C)(=O)=O)cc3)c(-c3ccc(S(C)(=O)=O)cc3)n2)cc1`, the growth was 106%. For `COc1c(B(O)O)cccc1-c1nc2ccc3[nH]ncc3c2c2c1CCC2` the value was 60%; for `CCCCCN(CCCCC)C(C)C(O)c1ccc2cc(Cl)c3ccccc3c2c1` (stereo not given), 91%; for `O=C(/C=C/c1c(Cl)nc2sccn12)c1ccc(F)c(F)c1`, 35.4%.

Take `C=C1C(=O)O[C@H]2[C@H]1CC/C(CNS(=O)(=O)c1cccc3ccccc13)=C\CC[C@@]1(C)O[C@@H]21`: the growth is 1.44% (active).

On to `CC(C)(C)c1cc(C[P+](c2ccc(Cl)cc2)(c2ccc(Cl)cc2)c2ccc(Cl)cc2)cc(C(C)(C)C)c1O`, for which the growth was 6.75% (active). The value for `O=C(Nc1ccccc1)Nc1ncnc2c1ncn2-c1ccccc1` was 74.3%; that for `Cc1ccc2oc(=O)cc(-c3sc(N4CCCCC4)nc3-c3ccccc3)c2c1` was 102%. With `Nc1nc(=S)c2ncn(C3OC(COP(=O)(O)O)C(O)C3O)c2[nH]1` (stereo not given), the growth is 4.34% (active). For `COc1ccc(/C=C/C=C\C(=O)c2ccc(-n3ccnc3)cc2)cc1` the value was 92.4%. The value for `O=C1[C@H]2Cc3c([nH]c4ccccc34)[C@@H](c3ccc(Cl)cc3)N2C(=O)CN1C1CCN(Cc2c(Cl)cccc2Cl)CC1` was 98.3%; that for `O=C(Nc1ccc(Cl)c(C(F)(F)F)c1)Nc1ccc2c(ccn2C(=O)c2cccc(F)c2)c1` was 9.28% (active). For `c1ccc2c(Cc3csc4ccccc34)csc2c1`, the growth was 74%. For `Cc1cccc(N=NC(=S)NNc2cccc(C)c2)c1` the value was 116%; for `CCCOc1ccc(/C=N/Nc2cc(C)nc3ccc(Br)cc23)cc1`, 96.1%; for `O=C(Cc1ccc([N+](=O)[O-])cc1)Oc1ccccc1`, 113%.

`O=C1SCN(Cc2ccccc2)CN1Cc1ccccc1`: the growth was 24.8%.

For `O=C1c2ccccc2C(=O)c2c1ccc(C(Br)Br)c2[N+](=O)[O-]`, the growth is -66.5% (active). The value for `CCC(CC)N1C(=O)/C(=c2\sc3n(c2=O)C2C(NN=3)N(CC)C(=O)N2CC)c2ccccc21` (stereo not given) was 42.8%; that for `C[n+]1c(/C=C/c2c[nH]c3ccccc23)ccc2ccccc21` was 23%. Take `C#CCC#CCN1CCC[C@H]1C(=O)NCC(=O)OC`: the growth was 99.1%. As for `COc1ccc(NC(=O)Nc2ccc(-c3ccc(OC)c(OC)c3)nc2C)cc1`, the growth is 83%. Regarding `COc1ccc(C(=O)NNc2nc(Cl)nc(N3CCN(C(c4ccccc4)c4ccccc4)CC3)n2)cc1`, the growth was -31.9% (active). For `Clc1ccc(CNc2ccc3nc(CCC4CCCCC4)[nH]c3c2)cc1` the value was -43.5% (active); for `COc1cc(/C=C/C(=O)c2ccc(NC(=O)CSc3nnc(-c4cc(OC)c(OC)c(OC)c4)n3-c3ccccc3)cc2)cc(OC)c1OC`, 9.24% (active). `CN1C(=O)N(C)C2C1NN=c1s/c(=C\c3ccccn3)c(=O)n12` (stereo not given): the growth is 88.8%. For `CNC(=O)c1ccccc1Oc1nc(Nc2cc(OC)c(OC)c(OC)c2)ncc1Br` the value was 49.6%.
